# In PubChem BioAssay (NCATS):
# Results filed as inconclusive are left out. Where a call stands in place of a potency, no number is given. Values without a mark were called inactive. Active and inactive are the calls of the source. The call rests on the fitted dose curve; in most records, active means well fitted cell-killing curve with a large enough effect; inconclusive means small, poorly fitted or top-dose-only effect, or effect the other way; inactive means flat fitted curve, though single readings scatter.
# Key:
# Assay in all cases: Primary qHTS to identify gynecologic anti-cancer compounds using libraries of approved drugs and bioactive compounds (AID 1345084); further: nearly all actives have a fitted effect of over 55% in size
# Conditions in all cases: Gynecologic cancer cell panel viability, ATPlite luminescence, 48 h; series mostly up to 57.5 µM
# [1] = test system: PA-1
# Method in brief: (§1)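 48 h compound exposure at 37 C, 5% CO2; five-point qHTS. ATPlite luminescence readout of cell ATP.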
# [2] = test system: SKOV3
# Method in brief: as §1
# [3] = test system: Tov-21-G
# Method in brief: as §1
# [4] = test system: Tov112D
# Method in brief: as §1
# Potency means the concentration at half of the fitted maximal effect.
smiles,measurement,setting,value
Nc1ccccc1N,Potency,[1],14.1 µM (active)
same,Potency,[2],12.6 µM (active)
same,Potency,[3],12.6 µM (active)
Nc1nc(Nc2ccc(S(N)(=O)=O)cc2)n(C(=S)Nc2c(F)cccc2F)n1,Potency,[1],inactive
same,Potency,[2],inactive
CCC1C(=O)N(C)c2cnc(Nc3ccc(C(=O)NC4CCC(N5CCN(CC6CC6)CC5)CC4)cc3OC)nc2N1C(C)C (centres undefined),Potency,[1],0.316 µM (active)
O=C(/C=C\n1cnc(-c2cc(C(F)(F)F)cc(C(F)(F)F)c2)n1)N1CC(F)(F)C1,Potency,[1],1.41 µM (active)
CC12CCC(OC3OC(CO)C(O)C(OC4OC(CO)C(O)C(O)C4O)C3O)CC1CCC1C2CCC2(C)/C(=C3/COC(=O)C3)CCC12O (centres undefined),Potency,[1],inactive
same,Potency,[2],inactive
same,Potency,[3],inactive
CNC(=O)c1ccccc1Nc1nc(Nc2ccc3c(c2OC)CCCC(N2CCN(CCO)CC2)C3)ncc1Cl (centres undefined),Potency,[1],11.2 µM (active)
same,Potency,[2],3.98 µM (active)
same,Potency,[3],10 µM (active)
COc1cc(C(=O)NC2CCN(C)CC2)ccc1Nc1ncc2c(n1)N(C1CCCC1)CC(F)(F)C(=O)N2C,Potency,[1],0.251 µM (active)
same,Potency,[2],15.8 µM (active)
C=C(CO[C@@H]1O[C@H](CO[C@@H]2OC[C@](O)(CO)[C@H]2O)[C@@H](O)[C@H](O)[C@H]1O)C1Cc2cc(C(C)=O)ccc2O1 (some centres undefined),Potency,[1],inactive
same,Potency,[2],inactive
same,Potency,[3],inactive
same,Potency,[4],inactive
O=C(Nc1ccccc1-c1cn2c(CN3CCNCC3)csc2n1)c1ccc2ccccc2n1,Potency,[1],inactive
same,Potency,[2],inactive
same,Potency,[3],inactive
same,Potency,[4],inactive
COC(C(=O)N1Cc2[nH]nc(NC(=O)c3ccc(N4CCN(C)CC4)cc3)c2C1)c1ccccc1 (centres undefined),Potency,[1],7.94 µM (active)
same,Potency,[2],17.8 µM (active)
same,Potency,[3],12.6 µM (active)
O=C(O)c1cc2cccc([N+](=O)[O-])c2[nH]1,Potency,[1],inactive
same,Potency,[2],inactive
same,Potency,[3],inactive
CC1(C)CC2C=C(C(=O)O)C3COC(=O)C(O)(CO)C23C1 (centres undefined),Potency,[1],inactive
same,Potency,[2],inactive
same,Potency,[3],inactive
same,Potency,[4],inactive
COc1cc2occc2c(O[C@@H]2O[C@H](CO)[C@@H](O)[C@H](O)[C@H]2O)c1CCC(=O)O,Potency,[1],inactive
same,Potency,[2],inactive
same,Potency,[3],inactive
same,Potency,[4],inactive
C=C(C(=O)OC)C1C(O)CC2(C)C(=O)CCC(O)(CO)C2C1O (centres undefined),Potency,[1],inactive
same,Potency,[2],inactive
same,Potency,[3],inactive
same,Potency,[4],inactive
Nc1nccn2c(C3CCC(C(=O)O)CC3)nc(-c3cc4cccc(Cl)c4[nH]3)c12 (centres undefined),Potency,[1],7.94 µM (active)
same,Potency,[2],3.16 µM (active)
same,Potency,[3],4.47 µM (active)
Cc1ccc(S(=O)(=O)c2ccc([N+](=O)[O-])o2)cc1,Potency,[1],14.1 µM (active)
same,Potency,[2],25.1 µM (active)
same,Potency,[3],7.94 µM (active)
C=C1C[C@]23C[C@H]1[C@@H](O)C[C@H]2[C@@]12C=C[C@H](O)[C@@](C)(C(=O)O1)[C@H]2[C@@H]3C(=O)O,Potency,[1],inactive
same,Potency,[2],inactive
same,Potency,[3],inactive
same,Potency,[4],inactive
CC1=CC(=O)CC2C1(O)CCC(C)C21CC(c2ccoc2)OC1=O (centres undefined),Potency,[1],inactive
same,Potency,[2],inactive
same,Potency,[3],inactive
same,Potency,[4],inactive
CC1(C)CC[C@]2(C(=O)O[C@@H]3O[C@H](CO)[C@@H](O)[C@H](O)[C@H]3O)CC[C@]3(C)C(=CCC4[C@@]5(C)CC[C@H](O[C@@H]6O[C@H](C(=O)O)[C@@H](O)[C@H](O)[C@H]6O)[C@@](C)(CO)C5CC[C@]43C)C2C1 (some centres undefined),"activity change, negative = cytotoxicity",[1],2.88% [at 11.6 µM]
same,"activity change, negative = cytotoxicity",[2],0% [at 11.6 µM]
same,"activity change, negative = cytotoxicity",[3],2.2% [at 11.6 µM]
same,"activity change, negative = cytotoxicity",[4],2.24% [at 11.6 µM]
NCCCNc1ccc(Nc2nccc(Nc3cc(C4CC4)[nH]n3)n2)cc1,Potency,[1],1.12 µM (active)
same,Potency,[2],7.08 µM (active)
same,Potency,[3],3.98 µM (active)
same,Potency,[4],2.82 µM (active)
Nc1nc2c(ncn2[C@@H]2O[C@H](CO)[C@@H](O)[C@H]2O)c(=O)[nH]1,Potency,[1],inactive
same,Potency,[2],inactive
same,Potency,[3],inactive
same,Potency,[4],inactive
CCNC(=O)Nc1ncc(-c2cc(-c3c(C)cc(OC)cc3C)nc(-c3cnccn3)n2)s1,Potency,[1],inactive
same,Potency,[2],inactive
same,Potency,[3],inactive
same,Potency,[4],inactive
COC(=O)/C=C/C12COC(C)(C)C1C(O)C(OC(C)=O)C1(C)C2CCC2(C)C(c3ccoc3)OC(=O)C3OC321 (centres undefined),Potency,[1],inactive
same,Potency,[2],inactive
same,Potency,[3],inactive
same,Potency,[4],inactive
Cc1c(F)cc(C(=O)NC2CC2)cc1-c1c(F)cn2c(C(C)(C)C)nnc2c1F,Potency,[1],inactive
same,Potency,[2],inactive
same,Potency,[3],inactive
same,Potency,[4],inactive
CC(C)(C)c1ccc(S(=O)(=O)NCc2ccc(C(=O)Nc3cccnc3)cc2)cc1,Potency,[1],1.12 µM (active)
same,Potency,[2],7.08 µM (active)
same,Potency,[3],1.78 µM (active)
CN(C)C(=O)NC1CCC(CCN2CCN(c3cccc(Cl)c3Cl)CC2)CC1 (centres undefined),"activity change, negative = cytotoxicity",[1],1.34% [at 11.6 µM]
same,"activity change, negative = cytotoxicity",[2],0.966% [at 11.6 µM]
same,"activity change, negative = cytotoxicity",[3],4.37% [at 11.6 µM]
same,"activity change, negative = cytotoxicity",[4],2.02% [at 11.6 µM]
CO[C@H]1/C=C/C=C/C=C/C[C@H](OC(=O)[C@@H](C)NC(=O)C2CCCCC2)[C@H](C)[C@@H](O)/C(C)=C/CCc2cc(O)cc(c2)NC(=O)C1,Potency,[1],0.355 µM (active)
same,Potency,[2],3.16 µM (active)
same,Potency,[3],2.82 µM (active)
